# This is a sample that favours compounds with a hit; in the whole collection about 21% have one here.
# Pf growth 48h – inhibits P. falciparum growth in the first generation, 48 h; 310,000 tested, 5.9% active; AID 504832; P. falciparum luciferase growth in erythrocytes, 48 h; Potency, µM (doses to about 28.7 µM), actives largely listed as inhibitors
#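 Luciferase-expressing P. falciparum in infected erythrocytes (2% hematocrit, 0.1% parasitemia final) in RPMI 1640/0.5% Albumax were exposed to compound for 48 hours at 37 C, 5% CO2; growth read as luminescence.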
# Pf growth 96h – P. falciparum growth inhibition at 96 hours; Potency, µM (top dose mostly 28.7 µM), most hits filed as inhibitors; 320,000 tested, 6.9% active; P. falciparum luciferase reporter growth, 96 h; AID 504834
#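 Plates of compound plus infected erythrocytes (2% hematocrit, 0.05% parasitemia final) incubate 96 hours, 37 C, 5% CO2. Detection reagent added; reduced luminescence from the parasites' luciferase reporter flags inhibition.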
# Shiga inhibitor – Shiga toxin inhibition; Vero cells, Shiga toxin protein synthesis inhibition reporter; 290,000 tested, 9.2% active; inhibition, % at 38.7 µM; AID 2315; in the data active = inhibition mostly above about 28%, no sharp cut-off; inactive = mostly below about 43%
# Cycloheximide cs – affects cycloheximide protein synthesis inhibition readout, counter-screen; cell reporter, cycloheximide protein synthesis inhibition counterscreen; max response, %; 300,000 tested, 12% active; AID 2314; in the data active = max response mostly above about 13%, no sharp cut-off; inactive = mostly below about 14%; note: read at 38.3 µM for the half of the compounds with a filed dose
# NS1 inh – influenza NS1 inhibition | Potency, µM (series often up to 46.1 µM) | 270,000 tested, 0.4% active; calls by dose curve; note: actives are rising curves; nearly all actives have a fitted effect of over 50% in size
#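 S. cerevisiae expressing influenza A NS1, grown in glucose, washed, then diluted 1:100 into pH 6.0 -URA galactose medium with 23 nl compound. Growth recovery read as OD600; NS1-free strain serves as control.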
# Hits are given with their value; – = inactive; ? = inconclusive; · = no result shown. Unless noted, calls come from the whole dose curve; as a rule, active = well fitted inhibition curve with a large enough effect; inconclusive = small, poorly fitted or top-dose-only effect, or another doubt; inactive = no such curve, though single readings can be large or run the other way.
SMILES,Pf growth 48h,Pf growth 96h,Shiga inhibitor,Cycloheximide cs,NS1 inh
Nc1scn[n+]1Cc1cccc2cccnc12,?,?,–,–,–
CCOc1ccccc1C(=O)Nc1cc(C(=O)NCC(C)C)ccc1Cl,7.38µM,1.65µM,–,–,–
COc1ccc(C2C(C(=O)NCCN3CCOCC3)c3ccccc3C(=O)N2C)cc1OC (configuration not stated),–,?,–,–,–
COc1ccc(CN2CCc3cc(OC)c(OC)cc3C2)cc1O,–,–,–,–,–
Cc1ccc(/C=N/NC(=O)c2cc(C3CC3)nc3ccccc23)o1,–,–,–,–,–
c1ccc(OCCOCCSc2ncccn2)cc1,–,–,–,20,–
Cc1ccc(NC(=O)C2CCC(CNC(=O)[C@@H]3Cc4ccccc4CN3)CC2)c(C)c1 (some centres not stated),–,?,–,–,–
COc1ccc(NC(=O)CN2C(=O)c3ccccc3S2(=O)=O)cc1S(=O)(=O)N1CCOCC1,–,–,·,·,·
C/C(=N\NC(=O)c1cccc(C)c1)c1ccc(N2CCOCC2)cc1,–,·,–,–,–
c1ccc(-c2noc(C34CC5CC(CC(C5)C3)C4)n2)cc1,–,·,–,14,–
Clc1nc(N2CCOCC2)ncc1Br,2.62µM,1.85µM,–,–,–
CCc1ccc2[nH]c(C(=O)Nc3ccc(C)c(F)c3)cc2c1,?,?,39,17,–
CC(C)N(C(=O)CSc1nc2ccccc2n1Cc1ccc(F)cc1)C(C)C,4.7µM,–,–,–,–
Cc1nn(CCC(=O)N2CCN(S(=O)(=O)c3ccc(Cl)cc3)CC2)c(C)c1C,–,?,–,–,–
O=C(NC1CCCC1)C(c1cccnc1)N(C(=O)c1csnn1)c1ccccc1Cl (configuration not stated),–,–,–,–,–
COC(=O)c1ccc(CNC(=O)C2CCC(=O)N(CCc3ccccc3)C2)cc1 (configuration not stated),–,?,–,–,–
CC(C)OC(=O)CSc1nc2cccnc2n1C1CCCCC1,?,–,–,–,–
COc1cc(OC)cc(N(C(=O)CNC(=O)c2cccs2)C(C(=O)NCC2CCCO2)c2ccccc2)c1 (configuration not stated),5.9µM,?,–,–,–
CC(C)(C)C(=O)/C=C(N)/C=C/c1ccccc1,–,–,–,28.5,–
O=S(=O)(c1ccc(Br)cc1)c1nc(-c2ccccc2)oc1NCCN1CCOCC1,?,9.28µM,–,–,–
CCOC(=O)c1c(NC(=O)CN2C(=O)NC3(CCCCC3)C2=O)sc(C)c1-c1ccc(C)cc1,15µM,9.3µM,–,–,–
CCCCCCCCNC(=O)/C(C#N)=C/c1ccccc1[N+](=O)[O-],13µM,?,–,–,–
CSc1ccccc1OCc1cc(C(=O)N(C)Cc2cnccn2)no1,–,?,110.2,51.6,–
CCCCn1c(=N)n(CC(O)COc2ccccc2)c2ccccc21 (configuration not stated),5.22µM,?,–,–,–
Cc1nn(C)c(C)c1S(=O)(=O)N1CCC(C(=O)Nc2ccc3c(c2)OCCO3)CC1,·,?,81.1,–,–
SMILES,Pf growth 48h,Pf growth 96h,Shiga inhibitor,Cycloheximide cs,NS1 inh
C#CCOCCOCCOCCNc1nc(N2CCN(C(=O)Cn3cc(CCCCN)nn3)CC2)nc(N2CCN(C(=O)Cn3cc(CCCN=C(N)N)nn3)CC2)n1,?,0.828µM,·,·,·
COCCC(=O)Nc1ccc2c(c1)CN(C(=O)CSC)CC2,–,–,–,–,–
COc1ccc(-c2csc(NC3OC(=O)c4c3ccc(OC)c4OC)n2)cc1OC (configuration not stated),–,?,–,11.6,–
Cc1cc(-n2c(C)cc(C(=O)COc3ccccc3[N+](=O)[O-])c2C)no1,?,?,–,–,–
CN1CCN(Cc2c(O)ccc3cc(-c4ccccn4)c(=O)oc23)CC1,–,–,–,–,–
O=C(O)CC1(CC(=O)NCc2csc(-c3cccs3)n2)CCCCC1,–,–,–,–,–
COc1ccc(CCNC(=O)C(C)n2nc(C)n3c(cc4occc43)c2=O)cc1OC (configuration not stated),–,13.1µM,–,–,–
COc1ccc(S(=O)(=O)CCC(=O)N2CCN(c3ccc(C(C)=O)cc3)CC2)cc1,–,8.3µM,56,15,–
CC1=CC(=C(C#N)C#N)C=C(C)N1Cc1ccccc1,?,4.7µM,–,–,·
COc1ccc(-c2nnc(SCC(=O)NC(C)c3ccccc3)o2)cc1 (configuration not stated),–,10µM,–,–,–
CC1CC(=O)N(c2ccc(NCCc3ccccc3)c([N+](=O)[O-])c2)C1=O (configuration not stated),–,–,68,31,·
CCOC(=O)N1c2ccccc2Sc2ccccc21,?,–,–,–,–
Cc1nn(-c2ccc(N3CCCCC3)nn2)c(C)c1CCC(=O)Nc1cc(F)ccc1F,–,?,45.4,47.6,–
O=C1/C(=C/c2ccc([N+](=O)[O-])cc2)CCC1C1CCCC1 (configuration not stated),–,–,–,18,–

# Source: PubChem BioAssay
